Bioassay records from PubChem BioAssay.
E-sel TNF inh: blocks E-selectin expression induced by TNF alpha; 0.71% of 120,000 active; inhibition, % at 2 µM; HUVEC TNFa-induced E-selectin immunofluorescence, high content;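 active = inhibition above the batch mean plus 3 SD, and confirmed as a hit on visual image review, cut at about 43% in these data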;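 note: 0% = TNF-stimulated DMSO wells and 100% = unstimulated control wells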
IL1B cytotox: toxic to HUVEC cells under IL-1B stimulation. cell count reduction, % at 2 µM. HUVEC cell count loss, Hoechst imaging, IL-1B stimulated. 0.41% of 94,000 active;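 active = cell count reduction more than 3 SD above the screen-wide mean, cut at about 70% in these data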;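 note: normalized per plate to untreated control cells as the no-loss baseline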
VCAM1 TNFa inh: reduces TNF alpha induced VCAM1 expression in HUVEC. HUVEC TNFa-induced VCAM-1 immunofluorescence, high-content imaging. inhibition, % at 2 µM. 0.48% of 95,000 active;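 active = inhibition above the batch mean plus 3 SD, with images confirmed as a hit by eye, cut at about 37% in these data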;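 note: 0% = TNF-stimulated DMSO wells and 100% = unstimulated control wells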
NFkB transloc inh: blocks IL-1B driven NFkB nuclear translocation in HUVEC cells; inhibition, % at 2 µM; HUVEC IL-1B NFkB p65 nuclear translocation imaging; 0.43% of 94,000 active;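 active = inhibition above about 30% together with a positive call from visual inspection of the well image, limit read from the data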;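 note: nuclear over cytoplasmic p65 intensity ratio measured by imaging; 0% = IL-1B stimulated DMSO wells and 100% = unstimulated DMSO wells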
IL1B NFkB pot: enhances IL-1B driven NFkB nuclear translocation; HUVEC IL-1B NFkB p65 nuclear translocation imaging; activation, % at 2 µM; 0.3% of 94,000 active; AID 819;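 active = activation above 40%, about the mean plus 3 SD, also judged a hit on visual image review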;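 note: percent activation is computed from the nuclear over cytoplasmic p65 intensity ratio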
TNFa cytotox: HUVEC cytotoxicity counter-screen, TNF alpha stimulated | HUVEC TNFalpha-stimulated, Hoechst cell count, imaging | cell count reduction, % at 2 µM | 0.17% of 93,000 active | AID 848;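 active = cell count reduction exceeding the screen mean by over 5 SD, scaled to untreated wells per plate, cut at about 78% in these data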;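 note: cells counted after 24 h of TNF alpha exposure following the 1 h pretreatment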
An asterisk follows results filed as active; nt = not tested or not shown. Only some compounds are listed: those with a hit (about 1.8% of all), similar ones and a draw of the others.

SMILES	E-sel TNF inh	IL1B cytotox	VCAM1 TNFa inh	NFkB transloc inh	IL1B NFkB pot	TNFa cytotox
CCCCCC(=O)NC(NC(=S)N1CCOCC1)C(Cl)(Cl)Cl (centres undefined)	-45	-14	0	-9	9	-14
COC(=O)CC(NC(=O)c1cccs1)c1ccc(OC)c(OC)c1 (centres undefined)	-13	nt	nt	nt	nt	nt
CCSc1nc2ccccc2n1C(=O)/C=C\c1ccc(OC)c(OC)c1	-46	-10	94*	90*	-90	22
Cc1cc(Cl)ccc1NC(=O)CCCN1C(=O)CCC1=O	-4	-4	1	43*	-43	18
COc1ccc(Br)cc1CN(C)CC(=O)Nc1ccccc1Cl	20	nt	nt	nt	nt	nt
Cc1ccc2nc(Cl)c(/C=N/n3c(C)nnc3C)cc2c1	-84	nt	nt	nt	nt	nt
CCC(C)NCCOCCSc1ccc(Cl)cc1 (centres undefined)	14	-75	12	0	0	-3
Cc1ccc(N2C(=O)[C@@H]3C(C(=O)CCN4C(=O)c5ccccc5C4=O)=NN[C@@H]3C2=O)cc1	65*	nt	nt	nt	nt	nt
CC(NC(=O)CSC(=S)N(C)C)C12CC3CC(CC(C3)C1)C2 (centres undefined)	-39	nt	nt	nt	nt	nt
C=CCc1cccc(/C=N/NC(=O)CNc2ccccc2)c1O	-6	0	10	20	-20	-2
Cc1ccc(/C=C/C(=O)C2C(=O)c3ccccc3C2=O)cc1	66*	8	19	6	-6	-5
CCNC(=S)N1CCN(CCN=CC2=C(O)CC(c3ccco3)CC2=O)CC1 (centres undefined)	16	4	-10	8	-8	-21
COc1ccc(NC(=O)C2CSC(C)(C)N2C=O)cc1 (centres undefined)	-8	nt	nt	nt	nt	nt
Cn1c(SCC(=O)Nc2ccc3c(c2)OCO3)nnc1-c1cnccn1	-16	86*	5	24	-24	-3
CCN1C/C(=C\c2cccc([N+](=O)[O-])c2)C(=O)/C(=C/c2cccc([N+](=O)[O-])c2)C1	100*	nt	nt	nt	nt	nt
Cc1cc([N+](=O)[O-])nn1CCCC(=O)Nc1sc2c(c1C(N)=O)CCC(C)C2 (centres undefined)	84*	nt	nt	nt	nt	nt
Cc1onc(-c2c(Cl)cccc2Cl)c1C(=O)n1nnc2ccccc21	-6	8	19	-7	7	-12
CCOC(=O)N1CCN(C(=O)C2CCC(C(=O)N3CCN(C(=O)OCC)CC3)CC2)CC1 (centres undefined)	18	-43	12	0	0	-7
Cc1cc(NC(=O)CSc2nc(-c3ccco3)cc(C(F)(F)F)n2)no1	-2	-4	53*	9	-9	46
O=C1CC(N2CCN(Cc3ccc4c(c3)OCO4)CC2)C(=O)N1Cc1ccc(N2CCCC2=O)cc1 (centres undefined)	nt	9	80*	-2	2	92*
O=C(NC(Cc1ccccc1)c1ccc2c(c1)OCCCO2)c1ccc(F)cc1 (centres undefined)	-10	-6	-1	-44	44*	4
CCOC(=O)Nc1nc(-c2ccccc2)c(C(=O)c2ccccc2)s1	-8	49	78*	3	-3	58
CCOc1ccc(OCCCCn2ccnc2)cc1	-11	nt	nt	nt	nt	nt
O=C(O)C1C2C=CC(O2)C1C(=O)Nc1ccc(S(=O)(=O)N2CCc3ccccc32)cc1 (centres undefined)	12	3	14	49*	-49	0
CCOC(=O)CSc1nc2cc(OC)ccc2cc1C#N	100*	-16	-9	11	-11	-29
SMILES	E-sel TNF inh	IL1B cytotox	VCAM1 TNFa inh	NFkB transloc inh	IL1B NFkB pot	TNFa cytotox
CCC(C)c1ccccc1OCCOCCN1CCCC1 (centres undefined)	-3	nt	nt	nt	nt	nt
Fc1ccccc1SCc1nnc(-c2ccccc2Br)o1	68*	nt	nt	nt	nt	nt
CC1CC(=O)NN=C1c1ccc(NCCO)c([N+](=O)[O-])c1 (centres undefined)	-21	-27	40*	-1	1	25
CN1CCN(C(=O)c2ccc(Oc3ccc([N+](=O)[O-])cc3)cc2)CC1	31	nt	nt	nt	nt	nt
Cc1cc(S(=O)(=O)Nc2ccc(F)cc2)c(C)s1	9	89*	-10	12	-12	-10
CN1CCCN(S(=O)(=O)c2cccc(Cl)c2Cl)CC1	94*	nt	nt	nt	nt	nt
COc1cc(C2C3=C(Nc4ncnn42)c2ccccc2CC3)cc(OC)c1OC (centres undefined)	nt	23	88*	26	-26	59
